Assay [1] has as its target Progesterone receptor (Homo sapiens) (UniProt P06401). The assay can be described thus: qHTS assay to identify small molecule agonists of the progesterone receptor (PR) signaling pathway (AID 1346784; calls by dose curve; further: nearly all actives have a fitted effect of over 30% in size). The method, boiled down: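 Reporter assay, GripTite PR-UAS-bla HEK 293T cells: 16 hr exposure to DMSO-dissolved compounds at 37C, 5% CO2, in steroid-depleted (2% charcoal-stripped FBS) medium; beta-lactamase measured by FRET fluorescence.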
(qHTS replaces the single test concentration by a dilution series.)

Assay [2] shares this target. The assay can be described thus: qHTS assay to identify small molecule antagonists of the progesterone receptor (PR) signaling pathway (AID 1346795; active means well fitted inhibition curve with a large enough effect in the signal ratio in the repeat runs, not every such curve was filed as active; the % refers to the signal ratio). The method in brief: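 Stimulus R5020 at 1 nM final; cells HEK293T PR-UAS-bla; medium with 2% charcoal-stripped FBS; compound exposure 16 hr at 37C, 5% CO2; detection by FRET beta-lactamase substrate, 2 hr, room temperature.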

A short description of assay [3]: qHTS assay to identify small molecule antagonists of the progesterone receptor (PR) signaling pathway - cell viability counter screen (AID 1346798). Further: series mostly up to about 92 µM; nearly all actives have a fitted effect of over 50% in size. The method, boiled down: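 In the same plates used for the beta-lactamase readout, cell viability of compound- and R5020-treated PR-UAS-bla HEK293T cells (16 hr, 37C) was assessed by CellTiter-Glo luminescence.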
Assay [4] in a line: qHTS assay to identify small molecule agonists of the progesterone receptor (PR) signaling pathway - cell viability counter screen (AID 1346799; calls by dose curve; further: nearly all actives have a fitted effect of over 45% in size). The method in brief:
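Multiplexed viability read: CellTiter-Glo luminescence, 30 min RT, following LiveBLAzer FRET measurement on PR-UAS-bla HEK293T cells exposed to compounds 16 hr.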

Assay [5] is described as follows: qHTS assay to identify small molecule antagonists of the TGF-beta/Smad signaling pathway - cell viability counter screen (AID 1346824). Further: nearly all actives have a fitted effect of over 50% in size. The method in brief:
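SBE-bla HEK 293T cells were plated overnight at 37 C, then given compounds in DMSO plus TGF-beta1 (added as 0.25 ng/mL solution) for 5 hr. After the bla read, CellTiter-Glo was added to the same wells and luminescence read after 30 min at room temperature.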

The nature of assay [6]: qHTS assay to identify small molecule agonists of the TGF-beta/Smad signaling pathway - cell viability counter screen (AID 1346829). Further: top concentration of the series differs between compounds; nearly all actives have a fitted effect of over 45% in size. The method, boiled down: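 In parallel with the Smad reporter read, viability of HEK 293T cells stably carrying SBE-bla is quantified by ATP luminescence following 5 hr compound treatment.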
The nature of assay [7]: qHTS assay to identify small molecule agonists of the TGF-beta/Smad signaling pathway (AID 1346859; active means well fitted activation curve with a large enough effect in the signal ratio in the repeat runs, not every such curve was filed as active; the % refers to the signal ratio; further: series mostly up to about 77 µM). The method, boiled down:
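Screening used HEK 293T SBE-bla cells at 4,000/well. Test agents: 5 hr, 37 C. Detection: FRET substrate, 2 hr RT, then excitation 405 nm with emissions at 460 and 530 nm.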

Assay [8] deals with Thyrotropin-releasing hormone receptor (Homo sapiens) (UniProt P34981). The assay can be described thus: qHTS assay to identify small molecule antagonists of the thyrotropin-releasing hormone receptor (TRHR) signaling pathway (AID 1346877; active means well fitted inhibition curve with a large enough effect in the repeat runs, not every such curve was filed as active; further: series mostly up to about 51 µM). The method in brief: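 Overnight-plated (18 h, 37 °C) HEK293 cells expressing TRHR were dye-loaded 2 h, treated with compound, then stimulated with TRH at 1 nM final. Fluorescence intensity was captured every second for 3 min.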
Sequence of Thyrotropin-releasing hormone receptor (Homo sapiens) (P34981 whole entry, looked up): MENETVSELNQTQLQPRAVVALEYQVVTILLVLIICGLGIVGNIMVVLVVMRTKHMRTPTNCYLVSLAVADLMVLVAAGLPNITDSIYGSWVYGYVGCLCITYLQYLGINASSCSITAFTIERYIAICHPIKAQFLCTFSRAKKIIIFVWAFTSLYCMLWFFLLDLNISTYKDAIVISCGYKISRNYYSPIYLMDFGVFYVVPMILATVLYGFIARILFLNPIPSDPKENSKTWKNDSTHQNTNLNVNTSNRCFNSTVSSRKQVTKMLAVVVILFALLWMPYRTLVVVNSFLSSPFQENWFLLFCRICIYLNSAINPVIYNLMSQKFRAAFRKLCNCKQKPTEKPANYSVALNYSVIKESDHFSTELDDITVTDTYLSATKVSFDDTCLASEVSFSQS

Assay [9] has the same target. In words: qHTS assay to identify small molecule agonists of the thyrotropin-releasing hormone receptor (TRHR) signaling pathway (AID 1346891; calls by dose curve; further: series mostly up to about 58 µM). The method, boiled down: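 Readout was intracellular calcium fluorescence in TRHR-Hek293 cells. Cells were incubated 18 h, dye-loaded 2 h at 37 °C, and treated with compound in agonist mode.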
Assay [10] is described as follows: Caspase-3/7 induction in HepG2 cells by small molecules, qHTS assay (AID 1346978). Further: nearly all actives have a fitted effect of over 15% in size. The method, boiled down:
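Wild-type HepG2 cells (2,000/well) were settled 5 h at 37 C, 5% CO2, then exposed to compounds in DMSO for 17 h. Caspase-3/7 activity was read by luminescence 30 min after adding Caspase-Glo 3/7 reagent at room temperature.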

A short description of assay [11]: Caspase-3/7 induction in CHO-K1 cells by small molecules, qHTS cell viability counter screen (AID 1346979). Further: nearly all actives have a fitted effect of over 35% in size. The method in brief:
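Following a 5hr settling period, CHO-K1 cells at 1,500 per well received DMSO-dissolved compounds. Cell viability was quantified 16hr later by CellTiter-Fluor fluorescence, measured after 1hr with reagent at 37C.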

The nature of assay [12]: Caspase-3/7 induction in CHO-K1 cells by small molecules, qHTS assay (AID 1346980). Further: nearly all actives have a fitted effect of over 15% in size. The method in brief:
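Wild-type cells were seeded at 1,500 per well and settled 5 hr at 37 C, 5% CO2, then exposed to DMSO-dissolved compounds for 17 hr. Caspase-Glo 3/7 reagent was added, and luminescence was read after 30min at room temperature.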

Assay [13] is described as follows: Caspase-3/7 induction in HepG2 cells by small molecules, qHTS cell viability counter screen (AID 1346981). Further: series mostly up to about 92 µM; nearly all actives have a fitted effect of over 30% in size. The method in brief:
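Treatment of HepG2 cells with DMSO-delivered compounds ran 16 hr at 37 C following a 5-hr pre-incubation of 2,000 cells/well. CellTiter-Fluor fluorescence, read after 1 hr, served as the viability measure in a qHTS format.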

For assay [14], the target named is Nuclear receptor subfamily 1 group I member 2 (Rattus norvegicus) (UniProt Q9R1A7). The assay can be described thus: Rat pregnane X receptor (rPXR) activation by small molecules, qHTS assay (AID 1346983). Further: nearly all actives have a fitted effect of over 20% in size. The following applies: rPXR luciferase reporter cells, One-Glo luminescence, 24 h; active compounds read high. The method, boiled down: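 Cell-based rPXR luciferase reporter assay, 2,000 cells per well, rested 5hr at 37 C before compound addition in DMSO, then 24 hr at 37 C. One-Glo reagent was added and luminescence read after 30 min at room temperature.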
Sequence of Nuclear receptor subfamily 1 group I member 2 (Rattus norvegicus) (Q9R1A7 whole entry, looked up): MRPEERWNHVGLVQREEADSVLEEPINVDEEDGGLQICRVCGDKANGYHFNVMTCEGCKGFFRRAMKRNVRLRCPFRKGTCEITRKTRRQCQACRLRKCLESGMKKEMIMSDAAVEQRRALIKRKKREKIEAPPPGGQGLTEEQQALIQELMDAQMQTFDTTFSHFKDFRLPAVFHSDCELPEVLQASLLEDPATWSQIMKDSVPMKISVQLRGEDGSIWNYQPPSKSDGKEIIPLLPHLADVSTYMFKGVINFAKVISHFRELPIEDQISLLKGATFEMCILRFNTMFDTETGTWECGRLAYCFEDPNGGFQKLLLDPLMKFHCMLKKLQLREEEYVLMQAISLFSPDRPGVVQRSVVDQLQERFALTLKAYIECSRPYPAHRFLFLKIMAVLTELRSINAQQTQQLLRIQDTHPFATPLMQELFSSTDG

Assay [15] deals with Nuclear receptor subfamily 1 group I member 2 (Homo sapiens) (UniProt O75469). In words: Human pregnane X receptor (PXR) activation by small molecules, qHTS assay (AID 1346985). Further: nearly all actives have a fitted effect of over 40% in size. The method in brief: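 DPX-2 cells (HepG2 co-transfected with a PXR response element and a CYP3A4-promoter luciferase construct) were seeded at 2,000 per well, rested 5 hr at 37C, then exposed to DMSO-dissolved compounds for 24 hr. Activation was read as luciferase luminescence.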
Sequence of Nuclear receptor subfamily 1 group I member 2 (Homo sapiens) (O75469 whole entry, looked up): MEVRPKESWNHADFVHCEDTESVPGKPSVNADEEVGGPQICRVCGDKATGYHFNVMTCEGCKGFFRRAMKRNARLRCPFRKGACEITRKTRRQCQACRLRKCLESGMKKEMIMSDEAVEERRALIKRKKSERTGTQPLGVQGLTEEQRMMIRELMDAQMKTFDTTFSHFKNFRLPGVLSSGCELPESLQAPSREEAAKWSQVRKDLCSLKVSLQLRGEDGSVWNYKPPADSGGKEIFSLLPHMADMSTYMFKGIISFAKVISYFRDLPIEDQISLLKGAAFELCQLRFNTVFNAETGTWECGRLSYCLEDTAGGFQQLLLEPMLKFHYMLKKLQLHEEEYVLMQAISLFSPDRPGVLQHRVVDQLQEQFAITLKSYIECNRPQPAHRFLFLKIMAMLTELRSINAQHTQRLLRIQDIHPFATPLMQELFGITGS

Assay [16] deals with Cytochrome P450 2D6 (Homo sapiens) (UniProt P10635). The assay can be described thus: Cytochrome P450 Family 2 Subfamily D Member 6 (CYP2D6) small molecule antagonists: luciferase reporter qHTS assay (AID 1671196). Further: nearly all actives have a fitted effect of over 50% in size. Further: potency means the concentration at half of the fitted maximal effect. The method, boiled down: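 Chemicals tested for interference with CYP2D6 activity; proluciferin substrate, NADPH regeneration, 1 h at room temperature, luminescent detection.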
Sequence of Cytochrome P450 2D6 (Homo sapiens) (P10635 whole entry, looked up): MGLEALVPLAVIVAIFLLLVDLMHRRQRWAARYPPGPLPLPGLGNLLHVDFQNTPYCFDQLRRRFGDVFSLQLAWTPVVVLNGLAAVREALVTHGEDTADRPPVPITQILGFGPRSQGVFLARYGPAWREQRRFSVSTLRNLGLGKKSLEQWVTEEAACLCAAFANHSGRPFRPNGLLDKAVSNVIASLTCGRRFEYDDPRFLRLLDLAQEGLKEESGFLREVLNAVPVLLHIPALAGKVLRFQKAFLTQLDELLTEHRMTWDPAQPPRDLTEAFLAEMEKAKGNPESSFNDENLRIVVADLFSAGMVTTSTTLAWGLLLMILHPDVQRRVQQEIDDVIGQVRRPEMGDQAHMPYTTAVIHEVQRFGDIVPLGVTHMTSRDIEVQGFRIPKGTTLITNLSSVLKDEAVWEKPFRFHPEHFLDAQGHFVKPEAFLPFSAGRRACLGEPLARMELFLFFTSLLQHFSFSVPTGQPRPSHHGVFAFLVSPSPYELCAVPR

In assay [17] the target is Cytochrome P450 2C19 (Homo sapiens) (UniProt P33261). The assay can be described thus: Cytochrome P450 Family 2 Subfamily C Member 19 (CYP2C19) small molecule antagonists: luciferase reporter qHTS assay (AID 1671197). Further: nearly all actives have a fitted effect of over 65% in size. Further: potency means the concentration at half of the fitted maximal effect. The method in brief: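 Compounds were tested on CYP2C19 activity via proluciferin conversion to luciferin. The 37C, 1 h reaction followed NADPH addition; detection reagent stopped it.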
Sequence of Cytochrome P450 2C19 (Homo sapiens) (P33261 whole entry, looked up): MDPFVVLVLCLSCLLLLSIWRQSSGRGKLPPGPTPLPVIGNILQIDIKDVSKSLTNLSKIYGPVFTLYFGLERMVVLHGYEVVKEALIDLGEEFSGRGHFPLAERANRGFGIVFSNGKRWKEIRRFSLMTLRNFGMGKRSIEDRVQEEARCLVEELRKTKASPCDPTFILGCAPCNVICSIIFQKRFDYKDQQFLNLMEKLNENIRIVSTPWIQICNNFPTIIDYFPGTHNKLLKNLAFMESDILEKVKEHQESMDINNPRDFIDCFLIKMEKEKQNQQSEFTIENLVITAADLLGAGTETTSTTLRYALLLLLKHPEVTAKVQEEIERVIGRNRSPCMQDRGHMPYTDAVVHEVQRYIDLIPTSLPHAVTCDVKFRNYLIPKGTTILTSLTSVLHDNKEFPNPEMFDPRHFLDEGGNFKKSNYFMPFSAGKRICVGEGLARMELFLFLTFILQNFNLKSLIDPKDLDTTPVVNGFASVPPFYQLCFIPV
For orientation: A reporter such as luciferase makes a cellular process visible.

Assay [18] can be described thus: Human pregnane X receptor (PXR) small molecule agonists, qHTS cell viability counter screen (AID 1346977). Further: nearly all actives have a fitted effect of over 50% in size. The method in brief: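 In each well, the PXR reporter HepG2 line was checked for viability: CellTiter-Fluor reagent added 23hr post-dosing, fluorescence read after 1hr incubation at 37C.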
In assay [19] the target is Nuclear receptor subfamily 1 group I member 2 (Homo sapiens) (UniProt O75469). In words: Human pregnane X receptor (PXR) small molecule agonists, qHTS assay (AID 1346982). Further: nearly all actives have a fitted effect of over 35% in size. The method, boiled down: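 Stable HepG2 line reporting PXR-mediated CYP3A4 expression via luciferase. Treatment: 24 hr with compounds in DMSO at 37 C. Detection: ONE-Glo luminescence.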

Unmarked numbers belong to inactive results. Inconclusive results are not listed. Activity calls are given as the source filed them. Unless noted, the call rests on the fitted dose curve; in most records, active means well fitted curve in the direction sought with a large enough effect in the repeat runs; inconclusive means weak or mixed curves; inactive means no such curve, though single readings can be large; an effect the other way counts as inactive or inconclusive.
On the % scale 0 is the no-effect control and ±100 the full control effect.

Sequence of Progesterone receptor (Homo sapiens) (P06401 whole entry, looked up): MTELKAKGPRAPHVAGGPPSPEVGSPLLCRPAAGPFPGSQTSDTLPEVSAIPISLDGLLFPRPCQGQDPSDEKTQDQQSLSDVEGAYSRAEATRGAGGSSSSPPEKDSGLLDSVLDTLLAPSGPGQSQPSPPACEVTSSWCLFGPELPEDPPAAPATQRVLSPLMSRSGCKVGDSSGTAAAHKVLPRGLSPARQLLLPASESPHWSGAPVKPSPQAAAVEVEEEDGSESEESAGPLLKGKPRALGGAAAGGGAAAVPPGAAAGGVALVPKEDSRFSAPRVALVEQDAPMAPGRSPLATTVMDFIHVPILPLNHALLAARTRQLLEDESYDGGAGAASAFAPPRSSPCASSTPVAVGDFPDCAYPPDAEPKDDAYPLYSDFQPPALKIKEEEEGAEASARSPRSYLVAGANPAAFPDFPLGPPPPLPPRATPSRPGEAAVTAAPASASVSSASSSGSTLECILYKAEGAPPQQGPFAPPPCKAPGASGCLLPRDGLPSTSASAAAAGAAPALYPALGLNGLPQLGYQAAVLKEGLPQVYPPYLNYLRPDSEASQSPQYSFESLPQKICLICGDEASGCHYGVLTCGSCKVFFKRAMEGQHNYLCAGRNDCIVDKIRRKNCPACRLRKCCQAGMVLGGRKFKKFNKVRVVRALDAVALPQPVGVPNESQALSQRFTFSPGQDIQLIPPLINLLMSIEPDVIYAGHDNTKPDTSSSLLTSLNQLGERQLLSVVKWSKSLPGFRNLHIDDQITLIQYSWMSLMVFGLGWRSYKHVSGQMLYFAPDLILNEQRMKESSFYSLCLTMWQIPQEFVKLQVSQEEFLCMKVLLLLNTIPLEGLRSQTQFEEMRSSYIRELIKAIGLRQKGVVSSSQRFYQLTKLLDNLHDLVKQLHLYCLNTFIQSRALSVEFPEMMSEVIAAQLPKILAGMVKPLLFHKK

For `COC(=O)c1ccccc1C(=O)c1ccc(OCCN2CCCCC2)cc1`, the Potency entry in assay [1], in assay [2], in assay [3], in assay [4], in assay [10] and in assay [11] was “inactive” in each case. The Potency result in assay [13], in assay [15] and in [17] was “inactive” each time. Further, the result in assay [5], in [6], in assay [7], in [8], in assay [9] and in [12] was inactive. Besides, in assay [14], the max activation is -0.568%. Moreover, the Potency in assay [16] was 15.5 µM (active).

Turning to `C=COCCOCCOCCOC=C`, the Potency entry in [1], in assay [2], in [3], in assay [4], in [18] and in assay [10] was “inactive” in each case. The Potency result in [11], in assay [13], in assay [19] and in [16] was “inactive” throughout. The outcome in [5], in assay [6], in assay [7], in assay [9] and in [12] was inactive. Moreover, in assay [17], the Potency is 79.6 µM (active).

For `CC(C)CC(=O)O`, the Potency entry in assay [1], in assay [2], in assay [3], in [4], in assay [18] and in assay [10] was “inactive” each time. Besides, the Potency entry in assay [11] and in assay [13] was “inactive” in each case. Besides, the result in assay [5], in [6], in [7], in [8] and in assay [12] was inactive.

Turning to `O=C(CCNNC(=O)c1ccncc1)NCc1ccccc1`, the Potency result in assay [1], in assay [2], in assay [3], in assay [4], in [18] and in [10] was “inactive” each time. For the same compound, the Potency result in [13] and in assay [19] was “inactive” in each case. In addition, the compound was called inactive in assay [5], in assay [6], in assay [7], in assay [8] and in assay [12]. Moreover, the results for the Potency in [16] and in assay [17] were 15.5 µM (active) and 11 µM (active), respectively.

Turning to `CC/C=C\CC1=C(C)CCC1=O`, the Potency result in assay [1], in assay [2], in assay [3], in assay [4], in [18] and in assay [10] was “inactive” each time. Besides, the Potency result in [11], in assay [13] and in assay [16] was “inactive” in each case. The call in assay [5], in assay [6], in [7], in assay [8] and in assay [12] was inactive. Further, the Potency in assay [17] is 63.3 µM (active).

For the compound `Nc1nnc(-c2cccc(Cl)c2Cl)c(N)n1`, the Potency result in [1], in [2], in [3], in assay [4], in assay [18] and in assay [10] was “inactive” in each case. The Potency entry in assay [11], in assay [13] and in assay [17] was “inactive” throughout. Also, the call in [5], in [6], in assay [7], in [9] and in assay [12] was inactive.

Regarding `CC1COc2ccccc2N1` (stereo unspecified), the Potency result in assay [1], in assay [2], in assay [3], in assay [4], in assay [18] and in assay [11] was “inactive” each time. Further, the Potency result in assay [13], in [19] and in assay [16] was “inactive” in each case. In addition, the call in assay [5], in [6], in assay [7], in assay [8], in [9] and in [12] was inactive. In assay [17], the Potency was 44.8 µM (active).

For `Cc1cccc2nccnc12`, the Potency result in [1], in [2], in assay [3], in assay [4], in [18] and in assay [11] was “inactive” throughout. The Potency entry in assay [13], in assay [19] and in assay [17] was “inactive” throughout. Moreover, the outcome in [5], in [6], in [7], in assay [8], in assay [9] and in assay [12] was inactive.

These data come from PubChem BioAssay (Tox21).
